Bioassay records deposited in PubChem BioAssay by National Center for Advancing Translational Sciences (NCATS).
Pf growth 48h = Primary qHTS for delayed death inhibitors of the malarial parasite plastid, 48 hour incubation | Potency, µM (highest dose often 28.7 µM), for the others: at the top dose activity change, negative = inhibition, actives largely listed as inhibitors | 310,000 tested, 5.9% active | AID 504832, 2011 | P. falciparum luciferase growth in erythrocytes, 48 h; note: potency is the fitted concentration of half-maximal effect
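In quantitative HTS format, infected erythrocytes bearing luciferase-reporter parasites were treated for a single generation at 37 C. Luminescence after adding detection reagent served as the growth measure.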
HCMV inh = qHTS Assay for inhibitors of the human cytomegalovirus (HCMV); 410,000 tested, 4.5% active; HFF cells, HCMV-luciferase reporter, 72 h; active compounds read low; AID 1259415, 2018; activity change, negative = inhibition, % at 57.5 µM; in the data active = activity change below about -60%; inconclusive = no clear call, values can overlap the other calls; inactive = above about -39%
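After 16 h attachment at 37C, HFF cells received test compound and HCMV-luciferase (1 PFU/cell); reporter luminescence read 72 h later, data normalized against buffer-only and known inhibitor Salinomycin.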
LASV entry inh = qHTS for Inhibitors of binding or entry into cells for Lassa Virus. Lassa virus pseudotype entry inhibition, cell reporter. Potency, µM (series often up to 37.9 µM), for the others: at the highest dose activity change, negative = inhibition, most hits filed as inhibitors. 300,000 tested, 1.2% active; calls by dose curve; tested in HEK293 cells; note: potency is the fitted concentration of half-maximal effect; nearly all actives have a fitted effect of over 50% in size
Pf growth 96h = Primary qHTS for delayed death inhibitors of the malarial parasite plastid, 96 hour incubation. P. falciparum luciferase reporter growth, 96 h. AID 504834, 2011. 320,000 tested, 6.9% active. Potency, µM (titrated, usually from 28.7 µM), inactives show at the top dose activity change, negative = inhibition, most hits filed as inhibitors; note: potency is the fitted concentration of half-maximal effect
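Plates of compound plus infected erythrocytes (2% hematocrit, 0.05% parasitemia final) incubate 96 hours, 37 C, 5% CO2. Detection reagent added; reduced luminescence from the parasites' luciferase reporter flags inhibition.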
HCV inh = qHTS Assay for Inhibitors of Hepatitis C Virus (HCV) | Huh7.5.1 HCVcc-Cre infection, luciferase reporter, 44 h | 340,000 tested, 3.4% active | Potency, µM (top dose mostly 41.8 µM), without a hit: at the highest dose activity change, negative = inhibition, usual class: inhibitors | AID 651820, 2012; note: potency is the fitted concentration of half-maximal effect
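Infectious HCV cell culture screen: compound-treated cells (1,000/well, pre-plated 4 h) are infected with HCVcc-Cre at roughly 0.5 moi and grown 44 h. Infection is quantified by luciferase signal after 15 min substrate incubation at room temperature.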
MARV entry inh = qHTS for inhibitors of binding or entry into cells for Marburg Virus | Marburg virus pseudotyped entry inhibition, cell reporter | 300,000 tested, 1.8% active | Potency, µM (titrated, usually from 37.8 µM), without a hit: top-dose activity change, negative = inhibition, most hits filed as inhibitors; calls by dose curve; tested in HEK293 cells; note: potency is the fitted concentration of half-maximal effect
* hit, by the source's call; u = inconclusive; x = not tested or not shown; ! = not active in a repeat; [ ] = dose if it differs, or a comment. Hits are enriched below; roughly 14% of the tested compounds scored in any of these assays. Unless noted, calls come from the whole dose curve; as a rule, active = well fitted inhibition curve with a large enough effect; inconclusive = small, poorly fitted or top-dose-only effect, or another doubt; inactive = no such curve, though single readings can be large or run the other way. % is set by controls: 0 for no effect and ±100 for the full control effect.

SMILES	Pf growth 48h	HCMV inh	LASV entry inh	Pf growth 96h	HCV inh	MARV entry inh
COc1ccc(NS(=O)(=O)c2cccc3cccnc23)cc1Cl	u	-10	-20%[46.1 µM]	0.93µM*	-22%	u
CCOP(=O)(OCC)C1(O)C(=O)Nc2ccccc21 (stereo not drawn)	-6%	-12	15%	u	1%	u
COc1cccc(NC(=O)CSC2=C(C#N)[C@H](c3ccco3)C3=C(CCCC3=O)N2)c1	x	x	x	x	x	-7%
Cc1ccc(NC(=O)Cn2nc(N3CCN(c4ccccc4)CC3)ccc2=O)cc1F	x	3	-23%[46.1 µM]	x	x	x
Cc1ccc(-c2cc(C(F)F)n3ncc(C(=O)NN4CCCCC4)c3n2)cc1	u	29	8%	23%	3%	-3%[46.1 µM]
Cc1ccc(Cn2nnc3c(=O)[nH]c(C4CCCN(C(=O)Nc5ccc(F)cc5F)C4)nc32)cc1 (stereo not drawn)	u	-26	-26%	u	1%	-4%
CCC(c1nnnn1-c1ccc2c(c1)OCCO2)N1CCN(C(=O)C2CCCO2)CC1 (stereo not drawn)	x	6	x	x	x	x
CC1=C(C)/C(=N\OC(=O)/C=C/c2ccccc2)C=CC1=O	10µM*	-31	1%	u	-3%	u
COC(=O)[C@]12CCCCC=C1N(Cc1ccc3c(c1)OCO3)C(=O)[C@H](CC(=O)NCCC(C)C)C2	x	17	x	x	x	x
CC(C)N(C(=O)[C@H]1C[C@H](CC(=O)NCCCN(C)C)C(=O)N2CCc3c([nH]c4ccc(Cl)cc34)[C@]12C)C(C)C	x	-10	x	x	10µM*	x
Cc1c(Cl)cccc1NC(=O)Nc1nnc(N(C)C2CCCCC2)s1	x	4	7%[46.1 µM]	x	x	u
CCCCNc1c(-c2cccc(-c3ccc(OC)cc3)c2)nc2cc(C)ccn12	x	-102*	x	x	11µM*	x
Cc1cc(Br)ccc1NC(=O)CN(C)C(=O)CN1C(=O)NC(C)(C2CC2)C1=O (stereo not drawn)	-15%	-12	x	-18%	-1%	x
Cc1ccc(-c2nn(Cc3ccccc3)cc2C(=O)N2CCN(c3ccccn3)CC2)cc1	13µM*	7	x	u	-14%	x
COc1ccc(NC(=O)C2CCN(S(=O)(=O)c3c(C)noc3/C=C/c3ccco3)CC2)cc1	x	-67*	1%[46.1 µM]	x	x	9%[46.1 µM]
CCOC(=O)c1cc(CC)sc1/N=C/c1c(O)ccc2ccccc12	39%	-70*	u	39%	-27%	-10%
ClC1=C(Cl)C(Cl)=C(Cl)C1=C/C=C/c1ccccc1	u	u	x	u	8.9µM*	x
C=CCOc1c(Cl)cc(C(=S)N2CCCC2)cc1OCC	28%	-76*	u	-14%	u	-8%
O=C(CC(=O)N/N=C\c1c(Cl)cccc1Cl)NCc1ccccc1	6%	-17	-27%	1µM*	10%	u
O=[N+]([O-])c1ccc(/C=N/Nc2cc(Cl)nc(-c3ccccc3)n2)cc1	u	-28	-13%	u	u	-13%
CCCC(C)C1(CC)C(=O)NC(=Nc2ccc(OC)cc2)NC1=O (stereo not drawn)	-27%	-60*	18%	u	u	2%
CN(Cc1nc2ccccc2c(=O)[nH]1)C(=O)c1cccc(S(=O)(=O)N2CCc3ccccc32)c1	x	-67*	4µM*	x	3%	u
CC(Sc1nnc(-c2ccccc2)c(-c2ccccc2)n1)C(=O)N1CCc2ccccc21 (stereo not drawn)	-27%	-31	u	7.4µM*	u	11µM*
CCc1cccc(C)c1NC(=S)N(Cc1cccnc1)Cc1ccco1	u	9	-21%	12µM*	u	16%
COC(=O)c1ccc(CSc2nc3c([nH]c4ccccc43)c(=O)n2-c2ccc(F)cc2)o1	x	-1	u	x	x	x
SMILES	Pf growth 48h	HCMV inh	LASV entry inh	Pf growth 96h	HCV inh	MARV entry inh
O=C1CCCc2cc(S(=O)(=O)NCC3CCC(C(=O)NCc4ccc(F)cc4)CC3)ccc2N1 (stereo not drawn)	x	20	10%[46.1 µM]	x	x	x
O=C(CN1C2=NCCCN2c2ccccc21)c1cccc(Br)c1	u	0	u	u	u	u
CCN(CC)CCn1c2c(c(SCC(=O)Nc3cccc(C(F)(F)F)c3)nc1=O)CCC2	x	85	4%[46.1 µM]	x	x	x
COc1ccc(NC(=S)NCc2ccc3c(c2)OCO3)cc1	2%	-23	-13%[46.1 µM]	1.7µM*	-2%	13%[46.1 µM]
O=C(c1cc2nc(-c3ccc(F)cc3)cc(C(F)(F)F)n2n1)N1CCCCC1c1cccnc1 (stereo not drawn)	3.7µM*	-90*	u	-51%	7.9µM*	u
Cc1ccc(OCc2nc3ccccc3n2C(C(=O)Nc2c(C)cccc2C)C2CC2)cc1 (stereo not drawn)	x	106	x	x	x	x
CCCc1nc(SCC(=O)Nc2nnc(CC)s2)c2c(C)c(C)sc2n1	24%	-12	7%	7%	u	-3%
CCOC(=O)C1CCN(C(=O)c2ccc3c(c2)OCCO3)CC1	x	0	x	x	10%	x
CCc1ccc(OCC(=O)N/N=C(\C)c2ccc(O)cc2O)cc1	0%	-6	u	0%	11µM*	u
Cc1nc2sccn2c(=O)c1CCN1CCC(=C(c2ccc(F)cc2)c2ccc(F)cc2)CC1	10µM*	-3	12µM*	10µM*	3.5µM*!	20µM*
COc1ccc(CCNC(=O)CCN2C(=O)c3cccc4cccc(c34)C2=O)cc1OC	3%	-13	x	3%	9%	x
C(=C\c1ccccc1)/CN1CCN(C(c2ccccc2)c2nnnn2-c2ccc3c(c2)OCCO3)CC1 (stereo not drawn)	x	-37	x	x	x	x
S=C(Nc1ccccc1Cl)N(Cc1cccnc1)Cc1ccco1	4.1µM*	-22	-15%	u	-16%	-23%[46.1 µM]
CSc1nc(N)c2c(n1)N(C)C=NS2(=O)=O	x	-31	-13%[46.1 µM]	x	15%	-3%[46.1 µM]
CC/C(=N\n1nnnc1Nc1ccccc1)c1ccccc1	10µM*	9	3%	-18%	8%	0%
O=C(CN1C(=O)NC2(CCCc3ccccc32)C1=O)NC1CCCCC1 (stereo not drawn)	1%	-20	5%[46.1 µM]	3%	8%	26%
COc1cc(NC(=O)CSc2ncccc2C(=O)OC(C)C)cc(OC)c1	x	-108*!	1%[46.1 µM]	-22%	u	-26%
COc1ccc(N2CCN(C(c3ccccc3)c3nnnn3Cc3ccc(F)cc3)CC2)cc1 (stereo not drawn)	9.3µM*	-4	u	x	-28%	u
COc1ccccc1C(=O)NCCSCc1c(F)cccc1Cl	u	8	x	10µM*	-22%	x
COc1cccc(CN(C)C(=O)CSCC(=O)Nc2cc(C)on2)c1OC	u	6	-1%	-16%	-10%	-5%[46.1 µM]
CCOc1cc(C(=S)N2CCCC2)ccc1O	116%	-2	-1%	-6%	-16%	-18%
Cc1cccc(N2CCN(C(=O)c3c(C)oc4nc(C)nc(N5CCCC5)c34)CC2C)c1 (stereo not drawn)	x	-31	-7%[46.1 µM]	x	x	x
O=C(CCN1C(=O)/C(=C\c2ccccc2)SC1=S)NNC(=O)c1ccccc1O	26%	-20	-17%[46.1 µM]	u	u	-16%[46.1 µM]
COc1ccc(S(=O)(=O)N2CCCCCC2)cc1C(=O)N(C)Cc1ccc(C(C)(C)C)cc1	u	-15	u	13µM*	14µM*	u
CCOC(=O)C1CCN(C(=O)COC(=O)c2nc3nc(C)cc(C)n3n2)CC1	5%	-3	18%	24%	0%	-1%
